The values that follow come from the supplement of paper PMC6522484.

The structures appear in SMILES notation. ± gives the standard deviation of the averaged measurements.

The test system of assay [1] is DLD1. The assay can be described thus: cell viability (CellTiter-Glo) relative to plate median (fraction of plate median); higher = more viable cells. As to conditions: 5 µM; treatment time 24 h; reporter: 7TFP. The method, boiled down:
(§1)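 Stable lentiviral TCF/Wnt firefly luciferase reporters (7TFP or TCF4/Wnt) were present in the colorectal cancer cell lines used. These cells received library compounds at a final 5 µM for 24 h, and parallel plates were read for firefly luciferase or CellTiterGlo luminescence. Each well was normalised to the plate median, and the value reported is the mean of two independent replicates.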
For orientation: ATP-based viability assays read luminescence as a measure of living cells.

Another assay relates to HCT116. The assay is described as above. The note with it: 5 µM; treatment time 24 h; reporter: TCF4/Wnt. The method, boiled down:
as §1

In assay [2] the test system is SW480. The assay is described as above. As to conditions: 5 µM; treatment time 24 h; reporter: 7TFP. In short, it runs like this: as §1
In assay [3] the test system is DLD1. The assay can be described thus: TCF/Wnt firefly luciferase reporter signal relative to plate median (fraction of plate median); higher = higher Wnt reporter signal. As to conditions: 5 µM; treatment time 24 h; reporter: 7TFP. The method, boiled down:
as §1
On the technique in general: A reporter such as luciferase makes a cellular process visible.

Assay [4] concerns SW480. The description is as above. The note with it: 5 µM; treatment time 24 h; reporter: 7TFP. In short, it runs like this: as §1

Turning to `CN(C)CCCN1c2ccccc2CCc2ccccc21`, the cell viability with DLD1 [1] amounted to 1.05 ± 0.1; with HCT116 it was 0.989 ± 0.1; in the assay on SW480 [2] it was 1.015 ± 0.0071. Further, the “TCF/Wnt firefly luciferase reporter signal” value in the assay on DLD1 [3] came out at 0.881 ± 0.012; in the assay with SW480 [4] it was 0.913 ± 0.024.
Taken in the same sequence, the figures for `O=C(O)C1CCCNC1` (stereo not given) were 0.994 ± 0.023, 1 ± 0.071, 0.948 ± 0.067, 1.03 ± 0.065 and 0.938 ± 0.13.
Taken in the same sequence, the figures for `Oc1ccc(OCc2ccccc2)cc1` were 1.07 ± 0.05, 0.975 ± 0.078, 0.982 ± 0.017, 1 ± 0.17 and 0.754 ± 0.05.
For `NC(=O)NC1NC(=O)NC1=O` (stereo not given), in that order: 1.03 ± 0.014, 1.09 ± 0.057, 1.01 ± 0.03, 1.02 ± 0.15 and 1.055 ± 0.0071.
On to `Cc1ccc(C(C)C)cc2c(C)ccc1-2`, for which the results for the cell viability in the assay on DLD1 [1], in the assay with HCT116 and in the assay with SW480 [2] were 1.04 ± 0.057, 1.085 ± 0.0071 and 1.06 ± 0.014, respectively. Also, the “TCF/Wnt firefly luciferase reporter signal” value with DLD1 [3] is 1 ± 0.14; in the assay with SW480 [4], 0.894 ± 0.16.
For `Oc1ccc(/C=C/c2cc(O)cc(O)c2)cc1`, in that order: 0.995 ± 0.022, 1.05 ± 0.042, 1.03 ± 0.098, 1.05 ± 0.05 and 0.891 ± 0.059.
For `CN1C(C(=O)Nc2ccccn2)=C(O)c2sccc2S1(=O)=O`, in that order: 0.932 ± 0.03, 0.893 ± 0.011, 0.9585 ± 0.00071, 0.978 ± 0.073 and 1.09 ± 0.014.
For `CCOC(=O)C(=O)C1(C(=O)OCC)Oc2cc(OC)cc(OC)c2C(=O)C1c1ccccc1` (stereo not given), in that order: 0.978 ± 0.03, 0.951 ± 0.23, 1.01 ± 0.13, 0.939 ± 0.083 and 1.02 ± 0.069.
Turning to `CC(=O)O[C@H]1CC[C@]2(C)[C@H]3CC[C@]4(C)C(=CC[C@@]5(C(=O)O)CCC(C)(C)C[C@H]54)[C@]3(C)CC[C@H]2C1(C)C` [3-Acetylaleuritolic acid], the results for the cell viability with DLD1 [1], with HCT116 and with SW480 [2] were 1.01 ± 0.11, 1.04 ± 0.11 and 1.01 ± 0.044, respectively. The “TCF/Wnt firefly luciferase reporter signal” value in the assay on DLD1 [3] came out at 0.879 ± 0.0085; in the assay with SW480 [4], 1.02 ± 0.06.
On to `C[C@@H]1CC[C@]2(C(=O)O[C@@H]3O[C@H](CO)[C@@H](O)[C@H](O)[C@H]3O)CC[C@]3(C)C(=CC[C@@H]4[C@@]5(C)C[C@@H](O)[C@H](O)[C@@](C)(CO)[C@@H]5CC[C@]43C)[C@@H]2[C@]1(C)O` [Nigaichigoside F1], for which the cell viability in the assay with DLD1 [1] is 1.17 ± 0.11; in the assay on HCT116 it was 1.02 ± 0.072; in the assay on SW480 [2], 1.05 ± 0.042. In addition, the entries for the “TCF/Wnt firefly luciferase reporter signal” value in the assay with DLD1 [3] and in the assay on SW480 [4] were 1.08 ± 0.028 and 1.06 ± 0.24, respectively.
